Set-up in all cases: scale not given: direction of the effect not stated beside the values
Assay [1] deals with Protein translocase subunit SecA (Escherichia coli (strain K12)) (UniProt P10408). The experiment in a line: Assay to Identify E. coli SecA ATPase Inhibitors. The class given is functional. As to conditions: 30 µM.
The target of assay [2] is T1, Ubiquitin-activating enzyme e1, putative (Leishmania donovani (strain BPK282A1)) (UniProt E9BSI1).
T1 sequence (whole entry): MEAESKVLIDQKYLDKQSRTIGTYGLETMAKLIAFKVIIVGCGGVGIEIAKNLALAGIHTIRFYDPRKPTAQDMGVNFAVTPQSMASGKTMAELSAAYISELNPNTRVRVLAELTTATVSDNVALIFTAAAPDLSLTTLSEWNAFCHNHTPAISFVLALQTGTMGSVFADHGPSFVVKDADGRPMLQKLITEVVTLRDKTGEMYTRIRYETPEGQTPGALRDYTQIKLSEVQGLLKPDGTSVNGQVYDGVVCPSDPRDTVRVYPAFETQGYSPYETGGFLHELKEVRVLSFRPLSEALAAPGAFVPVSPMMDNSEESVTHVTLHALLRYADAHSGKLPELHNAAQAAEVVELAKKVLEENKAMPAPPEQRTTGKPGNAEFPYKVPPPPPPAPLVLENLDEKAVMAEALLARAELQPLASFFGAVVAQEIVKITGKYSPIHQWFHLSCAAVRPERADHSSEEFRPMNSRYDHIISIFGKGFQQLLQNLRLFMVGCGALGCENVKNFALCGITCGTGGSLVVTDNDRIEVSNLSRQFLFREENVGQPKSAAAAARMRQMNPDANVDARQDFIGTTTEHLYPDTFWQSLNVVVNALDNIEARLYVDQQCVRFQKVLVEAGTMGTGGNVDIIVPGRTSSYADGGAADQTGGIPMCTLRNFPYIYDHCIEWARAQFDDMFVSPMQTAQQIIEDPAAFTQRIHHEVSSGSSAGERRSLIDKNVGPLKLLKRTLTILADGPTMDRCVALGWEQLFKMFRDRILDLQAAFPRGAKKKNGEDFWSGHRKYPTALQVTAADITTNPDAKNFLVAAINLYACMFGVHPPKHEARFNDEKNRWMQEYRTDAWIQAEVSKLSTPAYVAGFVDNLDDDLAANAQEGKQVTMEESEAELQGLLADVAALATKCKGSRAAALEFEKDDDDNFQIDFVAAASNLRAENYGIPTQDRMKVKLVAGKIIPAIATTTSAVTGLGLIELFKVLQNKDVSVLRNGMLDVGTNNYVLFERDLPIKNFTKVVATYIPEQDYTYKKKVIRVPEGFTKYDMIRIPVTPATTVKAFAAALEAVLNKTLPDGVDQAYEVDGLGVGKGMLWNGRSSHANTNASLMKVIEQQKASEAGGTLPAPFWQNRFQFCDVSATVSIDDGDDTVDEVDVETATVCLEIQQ
The experiment in a line: Leishmania donovani Ubiquitin Activating Enzyme (LdE1). The class given is functional. To be noted: 30 µM.

Assay [3] has as its target AMP-activated protein kinase, AMPK (Homo sapiens) (UniProt P54646+O43741+P54619+Q9UGJ0+Q9Y478+Q13131+Q9UGI9). Description: AMP-dependent Kinase enzyme assay. An in vitro enzyme assay that detects ADP turnover that is directly proportional to AMPK activity. This uses naive AMPK that is activated during the assay with MK-8722. The class given is functional. To be noted: 30 µM.

In assay [4] the target is Sialic acid-binding Ig-like lectin 9 (Homo sapiens) (UniProt Q9Y336). Description: Hs-Siglec9 ALPHAscreen SOP 20170721. As to conditions: 10 µM. A general note: Alpha assays give light when donor and acceptor beads are brought close together.
A further assay has as its system Trypanosoma cruzi. Description: Trypanosoma cruzi phosphomannomutase and mannose-1-phosphate guanylyltransferase assay. The class given is functional. As to conditions: 10 µM.
The target in assay [5] is T2, Arginase-2, mitochondrial (Homo sapiens) (UniProt P78540).
T2 sequence (whole entry): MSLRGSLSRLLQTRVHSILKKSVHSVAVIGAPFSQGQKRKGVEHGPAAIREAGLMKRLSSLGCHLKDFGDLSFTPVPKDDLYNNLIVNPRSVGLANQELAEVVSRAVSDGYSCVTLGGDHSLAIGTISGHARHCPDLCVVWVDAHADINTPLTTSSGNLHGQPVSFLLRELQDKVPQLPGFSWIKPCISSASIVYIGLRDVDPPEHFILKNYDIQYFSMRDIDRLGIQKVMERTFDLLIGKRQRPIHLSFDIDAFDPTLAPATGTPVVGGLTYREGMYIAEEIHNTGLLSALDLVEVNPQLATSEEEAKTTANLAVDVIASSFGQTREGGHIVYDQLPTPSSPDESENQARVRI
The experiment in a line: in vitro enzyme assay to detect the production of urea directly proportional to the activity of Arginase II. Note: in the data most compounds retested in dose-response had high values. The class given is functional. As to conditions: 33.3 µM.

For assay [6], the target named is T3, Proteasome subunit beta (Trypanosoma cruzi) (UniProt O96673).
T3 sequence (whole entry): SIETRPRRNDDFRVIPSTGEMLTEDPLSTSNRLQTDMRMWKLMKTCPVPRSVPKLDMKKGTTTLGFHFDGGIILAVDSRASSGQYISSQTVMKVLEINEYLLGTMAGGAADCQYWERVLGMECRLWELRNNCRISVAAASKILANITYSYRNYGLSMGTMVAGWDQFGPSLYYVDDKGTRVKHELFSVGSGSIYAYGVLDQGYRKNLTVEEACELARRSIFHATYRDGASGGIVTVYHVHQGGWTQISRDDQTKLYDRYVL
Description: Trypanosoma cruzi proteasome chymotrypsin-like activity (TcProtChymo) assay. Note: in the data most compounds retested in dose-response had high values. The class given is functional. As to conditions: 9.37 µM.

For the next assay, the species on record is Homo sapiens. Description: To identify inhibition of the IFN signalling (Jak-Stat) pathway via expression of an eGFP reporter gene under the control of an IFN-stimulated response element (ISRE) containing MxA promoter. The class given is functional. As to conditions: 30 µM. In general terms: A reporter such as luciferase makes a cellular process visible.

The target of assay [7] is T4, Tyrosyl-tRNA synthetase, putative (Trypanosoma cruzi (strain CL Brener)) (UniProt Q4DSP6).
T4 sequence (whole entry): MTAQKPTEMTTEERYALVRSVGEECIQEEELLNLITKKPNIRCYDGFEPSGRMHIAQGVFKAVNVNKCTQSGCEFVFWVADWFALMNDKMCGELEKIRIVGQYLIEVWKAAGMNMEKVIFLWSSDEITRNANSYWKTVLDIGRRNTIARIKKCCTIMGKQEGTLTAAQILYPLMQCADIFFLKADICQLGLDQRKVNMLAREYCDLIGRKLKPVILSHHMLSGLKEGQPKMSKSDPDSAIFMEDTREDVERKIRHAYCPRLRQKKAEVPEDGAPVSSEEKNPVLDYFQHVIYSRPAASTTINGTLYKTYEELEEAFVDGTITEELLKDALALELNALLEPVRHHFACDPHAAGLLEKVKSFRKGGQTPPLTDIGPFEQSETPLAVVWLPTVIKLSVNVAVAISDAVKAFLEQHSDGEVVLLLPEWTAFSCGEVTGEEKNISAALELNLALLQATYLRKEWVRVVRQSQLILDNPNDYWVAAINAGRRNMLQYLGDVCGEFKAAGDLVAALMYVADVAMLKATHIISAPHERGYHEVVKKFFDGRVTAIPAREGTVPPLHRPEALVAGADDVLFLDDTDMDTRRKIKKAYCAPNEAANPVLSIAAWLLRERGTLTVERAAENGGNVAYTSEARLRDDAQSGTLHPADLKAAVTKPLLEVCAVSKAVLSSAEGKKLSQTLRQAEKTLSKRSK
Description: Trypanosoma cruzi tyrosyl tRNA synthetase (TcYRS) _High Tyrosine SOP. Note: in the data most compounds retested in dose-response had high values. The class given is functional. As to conditions: 30 µM.

Assay [8] has as its target T4, Tyrosyl-tRNA synthetase, putative (Trypanosoma cruzi (strain CL Brener)). Description: Trypanosoma cruzi tyrosyl tRNA synthetase (TcYRS) SOP. The class given is functional. To be noted: 30 µM.
Assay [9] has as its target Chromo domain-containing protein 1 (Saccharomyces cerevisiae (strain ATCC 204508 / S288c) (Baker's yeast)) (UniProt P32657). Description: ScCHD-1 Enzyme Inhibition Assay. Note: in the data most compounds retested in dose-response had high values. The class given is functional. To be noted: 30 µM.

For some of these results: Entries with a potency or affinity are not part of this list.

Chain of Sialic acid-binding Ig-like lectin 9 (Homo sapiens) (Q9Y336 whole entry): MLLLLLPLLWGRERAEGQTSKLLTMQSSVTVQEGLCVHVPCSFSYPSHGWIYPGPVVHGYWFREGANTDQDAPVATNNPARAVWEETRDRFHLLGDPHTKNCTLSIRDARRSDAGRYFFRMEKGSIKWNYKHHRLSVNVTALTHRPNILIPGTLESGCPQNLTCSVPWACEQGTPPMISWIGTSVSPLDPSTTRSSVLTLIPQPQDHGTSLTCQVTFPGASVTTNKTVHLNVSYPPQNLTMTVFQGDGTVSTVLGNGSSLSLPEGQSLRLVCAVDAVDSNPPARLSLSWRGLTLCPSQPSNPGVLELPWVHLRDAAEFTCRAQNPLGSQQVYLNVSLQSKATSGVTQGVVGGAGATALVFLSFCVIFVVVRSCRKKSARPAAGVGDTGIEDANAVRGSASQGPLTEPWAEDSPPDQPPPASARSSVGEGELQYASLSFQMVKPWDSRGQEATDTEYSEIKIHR
Chain of Chromo domain-containing protein 1 (Saccharomyces cerevisiae (strain ATCC 204508 / S288c) (Baker's yeast)) (P32657 whole entry, the tested form may be a part): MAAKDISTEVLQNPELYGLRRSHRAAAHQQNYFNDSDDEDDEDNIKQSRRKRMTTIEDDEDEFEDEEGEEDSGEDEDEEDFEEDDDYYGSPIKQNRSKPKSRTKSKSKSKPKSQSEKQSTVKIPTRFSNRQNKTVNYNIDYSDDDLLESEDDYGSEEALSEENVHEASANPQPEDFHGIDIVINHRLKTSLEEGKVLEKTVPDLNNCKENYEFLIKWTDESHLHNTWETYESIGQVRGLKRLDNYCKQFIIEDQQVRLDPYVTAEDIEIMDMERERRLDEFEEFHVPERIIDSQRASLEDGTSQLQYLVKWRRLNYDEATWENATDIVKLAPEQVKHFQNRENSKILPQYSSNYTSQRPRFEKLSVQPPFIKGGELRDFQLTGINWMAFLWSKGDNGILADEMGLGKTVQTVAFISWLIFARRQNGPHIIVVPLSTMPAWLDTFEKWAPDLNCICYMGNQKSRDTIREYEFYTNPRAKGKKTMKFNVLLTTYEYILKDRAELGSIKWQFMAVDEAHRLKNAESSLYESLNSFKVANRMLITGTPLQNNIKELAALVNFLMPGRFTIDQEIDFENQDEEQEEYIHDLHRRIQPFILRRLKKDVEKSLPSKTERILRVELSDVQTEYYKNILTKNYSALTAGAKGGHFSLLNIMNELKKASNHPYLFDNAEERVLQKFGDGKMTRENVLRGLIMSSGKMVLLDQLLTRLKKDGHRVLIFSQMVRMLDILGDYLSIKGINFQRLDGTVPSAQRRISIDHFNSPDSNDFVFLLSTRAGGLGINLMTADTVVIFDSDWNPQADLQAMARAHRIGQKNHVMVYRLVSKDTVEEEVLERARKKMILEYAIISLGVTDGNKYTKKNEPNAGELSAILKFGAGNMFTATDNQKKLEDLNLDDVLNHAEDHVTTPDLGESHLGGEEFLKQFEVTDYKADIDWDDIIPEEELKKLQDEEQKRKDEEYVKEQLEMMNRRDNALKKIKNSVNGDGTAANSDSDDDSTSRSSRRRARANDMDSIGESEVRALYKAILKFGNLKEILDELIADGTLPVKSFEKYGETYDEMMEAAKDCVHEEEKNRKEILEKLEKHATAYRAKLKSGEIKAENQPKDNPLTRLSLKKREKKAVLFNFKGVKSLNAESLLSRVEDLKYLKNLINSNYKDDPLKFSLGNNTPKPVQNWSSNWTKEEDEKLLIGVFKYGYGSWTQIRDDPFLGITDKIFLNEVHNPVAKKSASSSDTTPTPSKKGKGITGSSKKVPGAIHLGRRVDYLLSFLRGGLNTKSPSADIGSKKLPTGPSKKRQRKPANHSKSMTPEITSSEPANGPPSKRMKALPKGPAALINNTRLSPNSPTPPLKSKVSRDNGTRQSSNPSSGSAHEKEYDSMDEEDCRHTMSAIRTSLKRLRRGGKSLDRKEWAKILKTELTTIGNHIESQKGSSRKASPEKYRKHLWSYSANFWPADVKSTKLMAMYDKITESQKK
Chain of Protein translocase subunit SecA (Escherichia coli (strain K12)) (P10408 whole entry): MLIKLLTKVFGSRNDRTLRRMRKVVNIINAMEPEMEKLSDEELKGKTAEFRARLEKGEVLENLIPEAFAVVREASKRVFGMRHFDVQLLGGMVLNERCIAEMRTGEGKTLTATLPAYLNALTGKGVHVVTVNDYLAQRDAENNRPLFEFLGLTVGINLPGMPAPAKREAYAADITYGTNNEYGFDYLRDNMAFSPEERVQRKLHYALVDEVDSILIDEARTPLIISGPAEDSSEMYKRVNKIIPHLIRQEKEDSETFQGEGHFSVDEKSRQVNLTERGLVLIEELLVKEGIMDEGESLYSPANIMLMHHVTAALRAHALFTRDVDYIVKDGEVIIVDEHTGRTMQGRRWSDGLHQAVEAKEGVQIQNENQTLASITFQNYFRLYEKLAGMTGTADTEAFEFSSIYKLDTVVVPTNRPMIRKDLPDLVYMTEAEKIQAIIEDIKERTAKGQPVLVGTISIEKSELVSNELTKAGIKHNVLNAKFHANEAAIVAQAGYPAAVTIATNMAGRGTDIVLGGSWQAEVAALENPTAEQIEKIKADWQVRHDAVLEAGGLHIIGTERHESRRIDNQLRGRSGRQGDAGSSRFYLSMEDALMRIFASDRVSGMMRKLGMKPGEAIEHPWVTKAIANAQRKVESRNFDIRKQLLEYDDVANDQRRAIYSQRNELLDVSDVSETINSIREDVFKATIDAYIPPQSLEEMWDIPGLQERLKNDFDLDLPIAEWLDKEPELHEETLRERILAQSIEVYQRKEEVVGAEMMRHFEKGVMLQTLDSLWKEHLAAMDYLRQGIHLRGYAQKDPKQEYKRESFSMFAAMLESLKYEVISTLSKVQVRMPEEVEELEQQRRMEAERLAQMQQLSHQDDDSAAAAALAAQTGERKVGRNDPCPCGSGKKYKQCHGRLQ

Consider `COc1c(CNCc2ccc(C(=O)NC3CC3)cc2)c(C)nn1C`, for which the Percent Effect in assay [1] was -3.12%; in assay [2], 8.86%; in assay [3], -1.46%; in [4] it was 6.83%; in the assay on Trypanosoma cruzi, -3.18%; in [5], 2.8%. For the same molecule, the Percent Effect in assay [6] was 11%; in the assay listed under Homo sapiens, 9.67%; in [7], 1.04%; in [8], 12.7%; in assay [9] it was -6.42%.

For the molecule `CN(C)C(=O)CSc1nnc(CCNC(=O)OC(C)(C)C)o1`, the Percent Effect in assay [1] was -1.89%; in assay [2] it was 9.33%; in assay [3] it was 6.95%; in [4], -7.38%; with Trypanosoma cruzi, -8.64%; in [5], -13.6%. The Percent Effect is 13.9% in assay [6]; 10.4% in the assay filed under Homo sapiens; -3.17% in [7]; 2.56% in assay [8]; -10.9% in assay [9].

As for `O=C(O)C1(Cc2cccc(-c3ccc(F)c(F)c3)c2)CCOCC1`, the Percent Effect in assay [1] was -3.39%; in assay [2], 1.35%; in [3], 13.4%; in [4], 4.42%; in the assay on Trypanosoma cruzi, -1.78%; in assay [5], 1.16%. The Percent Effect is 5.93% in assay [6]; 28.6% in the assay filed under Homo sapiens; -15.1% in assay [7]; -11.7% in assay [8]; -15% in assay [9].

In the case of `Cc1nonc1CN(C)CC1(O)CCCN(CCC2CCCCC2)C1=O` (stereo unspecified), the Percent Effect in [1] is 2.32%; in assay [2], 8%; in [3] it was -14.2%; in assay [4], -0.787%; in the assay with Trypanosoma cruzi it was 1.66%; in assay [5], 12.5%. For the same molecule, the Percent Effect in assay [6] was 16.4%; in the assay listed under Homo sapiens, 35.9%; in assay [7], 10.4%; in assay [8] it was 18.5%; in assay [9], -1.61%.

For `COc1cccc2c1OCC(CNC(=O)CCCN1CCOCC1)C2` (stereo unspecified), the Percent Effect in assay [1] is -1.74%; in assay [2] it was 5.41%; in [3] it was -7.92%; in assay [4], 19.8%; in the assay on Trypanosoma cruzi, 2.05%; in assay [5], -0.248%. Besides, the Percent Effect in [6] was 13.1%; in the assay listed under Homo sapiens, 11.9%; in assay [7] it was 8.6%; in [8] it was 18.5%; in assay [9], -5.59%.

Turning to `CC(NC(N)=O)C(=O)N(C)CCCc1cc(-c2ccccc2)no1` (stereo unspecified), the Percent Effect in assay [1] was -3.18%; in assay [2], 2.7%; in [3], 7.96%; in assay [4], -4.86%; with Trypanosoma cruzi, -10.1%; in assay [5], -1.29%. Moreover, the Percent Effect in assay [6] is 9.34%; in the assay filed under Homo sapiens, 25%; in assay [7] it was 3.96%; in [8], 6.1%; in assay [9] it was 0.208%.

For the molecule `CN(C)C(=O)c1ccc2c(c1)N(C)C(CC(=O)NCCC(C)(C)C)CO2` (stereo unspecified), the Percent Effect was -3.89% in assay [1]; 9.72% in assay [2]; 3.96% in assay [3]; 13.4% in assay [4]; 5.73% in the assay with Trypanosoma cruzi; 22.1% in assay [5]. The Percent Effect was 14.4% in assay [6]; 2.35% in the assay listed under Homo sapiens; 3.16% in assay [7]; 10.3% in assay [8]; -5.3% in assay [9].

As for `CC(C)(C)c1ccn(C2(C(=O)O)CCN(c3nccc(N)n3)CC2)n1`, the Percent Effect in assay [1] is -4.48%; in [2], -6.94%; in assay [3], 0.972%; in assay [4], 0.435%; with Trypanosoma cruzi, -2.23%; in [5], -0.442%. The Percent Effect in assay [6] was 10.7%; in the assay listed under Homo sapiens it was 0.112%; in assay [7] it was 3.16%; in assay [8], -5.13%; in assay [9], 6.06%.

Take `CN1CCN(c2nc(O)c3c(-c4ccccn4)ccnc3n2)CC1`: the Percent Effect in assay [1] is -4.77%; in assay [2] it was 0%; in assay [3], 6.93%; in assay [4], 2.2%; in the assay with Trypanosoma cruzi, -2.24%; in [5], -7.1%. Besides, the Percent Effect in assay [6] is 18.1%; in the assay listed under Homo sapiens, -16.4%; in [7] it was 6.38%; in assay [8], 10.4%; in assay [9], -7.72%.

As to `O=C(C1CCCc2[nH]ncc21)N1CCCCCC1` (stereo unspecified), the Percent Effect in assay [1] was -3.72%; in assay [2], 5.41%; in assay [3], -4.75%; in assay [4] it was 2.71%; in the assay on Trypanosoma cruzi, -2.64%; in assay [5], -1.24%. Besides, the Percent Effect in assay [6] was 11.2%; in the assay filed under Homo sapiens it was 0.454%; in [7] it was 2.15%; in assay [8], 6.17%; in assay [9], -3.22%.

`CCS(=O)(=O)N1CCC2(CC(=O)N(c3cccc(C)c3)C2)C1` (stereo unspecified): the Percent Effect was -2.42% in assay [1]; 8% in assay [2]; -0.745% in assay [3]; 0.841% in assay [4]; 1.54% in the assay with Trypanosoma cruzi; -48.9% in assay [5]. Moreover, the Percent Effect in assay [6] is 8.21%; in the assay listed under Homo sapiens, -25.8%; in assay [7], 8.33%; in [8], 27.5%; in assay [9], -6.79%.

The values above are taken from ChEMBL document CHEMBL3988442, “University of Dundee, Small-Polar-MMV Screening Library” (2021).
